Experimental data reported in PubChem BioAssay (NCI).
This is part of a sample that, as a whole, favours compounds with a hit. Of some 83,000 tested, about 20% had one in any assay.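 Plates (96-well) were seeded with cells, treated with compound at one concentration, and incubated for 48 hours before percent growth was determined.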 A number with no mark means an inactive call. Activity calls are given as the source filed them. Rule for the calls: active = growth percent below 10; inactive = the rest.

Columns and labels:
Test in all cases: NCI-60 one-dose screen, 48 h (100 = growth as untreated, 0 = no growth, -100 = all killed)
Details in all cases: 10 µM unless noted
[1] = system: NCI-H23 lung
[2] = system: NCI-H226 lung
[3] = system: NCI-H322M lung
[4] = system: HOP-62 NSCLC
[5] = system: NCI-H460 lung
[6] = system: HOP-92 NSCLC
[7] = system: NCI-H522 lung
[8] = system: A549/ATCC NSCLC
[9] = system: 786-0 renal
[10] = system: COLO 205 colon
[11] = system: DU-145 prostate
[12] = system: K-562 leukemia
[13] = system: MALME-3M melanoma
[14] = system: MDA-MB-231 breast
[15] = system: SF-268 CNS
[16] = system: SF-295 CNS
[17] = system: SF-539 CNS
[18] = system: UACC-257 melanoma
[19] = system: M14 melanoma
[20] = system: RXF 393 renal

SMILES | growth [1] | growth [2] | growth [3] | growth [4] | growth [5] | growth [6] | growth [7] | growth [8] | growth [9] | growth [10] | growth [11] | growth [12] | growth [13] | growth [14] | growth [15] | growth [16] | growth [17] | growth [18] | growth [19] | growth [20]
COc1cc(NC(=O)c2cc(OC)c3ccn(C)c3c2)cc2c1C[C@]1(C)CC[C@@H](O)C(C)(C)[C@H]1O2 | 79.9% | 106% | 90.4% | 46.1% | 49.2% | 44.6% | 76.1% | 63.6% | -1.08% (active) | 51.7% | 71.5% | 20.2% | 49.9% | 57.7% | 66.7% | -39.6% (active) | 20.3% | 62.2% | 23.7% | 
Clc1ccc(CN2COc3c(ccc4cccnc34)C2)cc1Cl | 13.5% | -11.5% (active) | 12.3% | -2.68% (active) | -26.2% (active) | -9.87% (active) | -56.7% (active) | -4.93% (active) | -63.3% (active) | 12% | 6.34% (active) | -34.2% (active) | -11.3% (active) | 19.7% | -3.19% (active) | -18.6% (active) | -36.7% (active) | -35.1% (active) | -3.94% (active) | 
O=C1CN(CCN2CC(=O)NC(=O)C2)CC(=O)N1 | 95.9% | 94.7% | 84.3% | 93.4% | 117% | 72.3% | 97.1% | 101% | 97.1% | 118% | 90.7% | 106% | 94.5% | 102% | 108% | 85.9% | 118% | 104% | 94.8% | 
CCC(C)Nc1ccc(N)cc1 (stereo not drawn) | 5.04% (active) | 42.5% | 53.3% | 11.6% | 9.41% (active) | -24.5% (active) | -25.2% (active) | 11.8% | -35.8% (active) | -57.2% (active) | 32.1% | 3.79% (active) | -15.6% (active) | 4.8% (active) | 47% | 11.4% | 47.5% | -43.1% (active) | 31.9% | 
Cc1ccc2oc(=O)cc(C3C(C#N)=C(N)Oc4c3ccc3ccccc43)c2c1 (stereo not drawn) | 89.8% | 87.1% | 89.2% | 63.7% | 84.1% | 87.3% | 48.6% | 71.1% | 81.3% | 70.3% | 96.3% |  | 95.5% | 81.9% | 82.7% | 75.8% | 82.6% | 85.4% | 61.5% | 79.2%
CC(C)(C)OC(=O)N1CC(Cn2cc(C(F)(F)F)c3c(Cl)ncnc32)C1 | -68.9% (active) | 63.8% | -90.2% (active) | -83.7% (active) | -59% (active) | -64.5% (active) | 39.9% | 5.78% (active) | 107% | 63.8% | -100% (active) |  | 80.6% | 0.765% (active) | -86.9% (active) | 30.4% | 79.9% | -37.9% (active) | -87.4% (active) | -63.7% (active)
O=C(NC(=S)Nc1ccc(Cl)cc1)c1ccccc1 | 98.4% | 108% | 107% | 96.6% | 105% | 85.8% | 53% | 85.1% | 90.9% | 132% | 103% | 73.2% | 112% | 96.3% | 114% | 85.5% | 103% | 97% | 100% | 
COc1ccc(-c2coc3c(CO)c(O)ccc3c2=O)cc1 | 79.5% | 61.7% | 52.9% | 53% | 32.7% | 55.8% | 67.2% | 90.5% | 90.3% | 115% | 9.29% (active) |  | 21.3% | 25% | 22.2% | 23.1% | 47.9% | 90.3% | 75.5% | -27.4% (active)
CN(C)c1ccc2cc(-c3nc4ccccc4s3)c(N)nc2c1 | 50.8% | 119% | 49.8% | 40.3% | 19.6% | 85.1% | 17% | 28.3% | 35.3% | 84.1% | 40.8% |  | 83.4% | 70.7% | 58.7% | 22.3% | 34% | 93.9% | 50.9% | 83.5%
Cc1cc(NCCN(C(C)C)C(C)C)nc(/N=C(\N)Nc2ccc(Cl)c(C(F)(F)F)c2)n1 | -67.1% (active) | -32.1% (active) | -51.9% (active) | -95.4% (active) | -84.7% (active) | -93.5% (active) | -81.1% (active) | -89.5% (active) | -99.7% (active) | -71.3% (active) | -29.5% (active) | -100% (active) | -74.5% (active) | -65.1% (active) | -85% (active) | -77.8% (active) | -97.8% (active) | -95.3% (active) | -89.8% (active) | 
CC(CN(C)C)CN1c2ccccc2CCc2ccccc21 (stereo not drawn) | 83.3% | 100% | 77.1% | 96.4% | 103% | 38.9% | 80.2% | 94.4% | 64.3% | 46.1% | 106% | 65.4% | 88.8% | 85.9% | 93% | 87.5% | 90.5% | 105% | 52.3% | 
COc1ccc2c(c1)nnn1c3ncccc3c(N=O)c21 | -23.8% (active) | -57.7% (active) | 31% | -41.7% (active) | -70% (active) | -49.2% (active) | -85.7% (active) | 6.65% (active) | -63.1% (active) | -61% (active) | -56.1% (active) | -75% (active) | -8.37% (active) | -31.2% (active) | -50.4% (active) | 24.2% | -71.2% (active) | -10% (active) | -67.5% (active) | 
CCOc1cccc(Nc2nc(N)nc3[nH]c4ccc(O)cc4c23)c1 | 68.5% | 79.5% | 65.1% | 61.7% | 82% | 25.9% | 49.2% | 46.6% | 52.8% | 96.9% | 49% |  | 96.9% | 54.8% | 44.6% | 68.1% | 81.4% | 88.6% | 75.3% | 43%
O=c1c(-c2ccc3c(c2)OCO3)coc2c(CO)c(O)ccc12 | 56.8% | -35.6% (active) | 16.6% | -54.1% (active) | 9.52% (active) | -21.6% (active) | 36.7% | 49.2% | 23.6% | 113% | -20.8% (active) |  | -45.1% (active) | -33.6% (active) | -43.3% (active) | 3.29% (active) | -9.82% (active) | 9.01% (active) | 45% | -84% (active)
COC(=O)CCCNS(=O)(=O)c1cc(C(=O)Nc2ccc(NC(=O)c3cc(S(=O)(=O)NCCCC(=O)OC)c(O)c(O)c3O)cc2)c(O)c(O)c1O | 92.4% | 98.4% | 89.4% | 98.5% | 97.3% | 115% | 86.1% | 83.2% | 112% | 114% | 98.1% |  | 105% | 94.7% | 91.9% | 98.1% | 102% | 96.2% | 98.3% | 107%
O=C(Cn1c2ccccc2c2ccncc21)N/N=C/c1cc(O)c(O)c(O)c1 | 103% | 105% | 108% | 104% | 101% | 111% | 84.5% | 101% | 105% | 110% | 104% |  | 112% | 101% | 98.1% | 110% | 93.1% | 98.8% | 110% | 97.7%
COc1cc(/C=C/C(=O)N2CCC=CC2=O)cc(OC)c1OC | 62.3% | 109% | 84.3% | 82.8% | 76% | 28.9% | -68.2% (active) | 72.3% | 29.5% | 5.08% (active) | 43.5% |  | 10.5% | 45.9% | 85.1% | 94.1% | 29.6% | 66.4% | 55.7% | 9.03% (active)
